SARS PLP yeast = qHTS of Yeast-based Assay for SARS-CoV PLP. S. cerevisiae expressing SARS-CoV PLpro, growth rescue. Potency, µM (series often up to 32.9 µM), actives largely listed as activators. 330,000 tested, 0.19% active. AID 485353, 2010; calls by dose curve; also: nearly all actives have a fitted effect of over 55% in size
Sm TGR block = qHTS Assay for the Inhibitors of Schistosoma Mansoni Peroxiredoxins; Schistosoma mansoni thioredoxin glutathione reductase (TGR), Q962Y6; purified TGR, DTNB reduction, TNB absorbance 405 nm; Potency, µM (doses to about 114 µM), usual class: inhibitors; 360,000 tested, 3% active; active = well fitted inhibition curve with a large enough effect; inconclusive = small, poorly fitted or top-dose-only effect; inactive = no such curve, though single readings can be large or run the other way; also: nearly all actives have a fitted effect of over 60% in size
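First, TGR (20 nM dispensed) and NADPH were mixed with compound. Second, a 15 min room-temperature incubation followed. Third, further NADPH and then DTNB were added to start the reaction. Finally, TNB absorbance was monitored kinetically.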
Of the large screens only hits and unclear results are named; the others gave an inactive call. Most compounds without a hit are left out; they make up all but 3% or so of the library.

O=c1[nH]c(-c2ccccn2)cc2ccccc12	none
CC(C)/C=C(/C(=O)c1ccc(Cl)cc1Cl)n1cncn1	Sm TGR block 35.5µM
O=C1CC(Nc2ccc(N3CCOCC3)cc2)C(=O)N1c1ccccc1F (centres undefined)	Sm TGR block 40µM
CCn1cnc2c(Nc3cccc(Cl)c3)nc(C#N)nc21	none
O=S(=O)(c1cnc(Cl)c(Cl)c1)N1CCc2ccccc21	Sm TGR block 4µM
CCOc1ccc(S(=O)(=O)N/N=C(\C)Cc2ccc(OC)cc2)cc1	Sm TGR block 31.6µM
Cc1cc(C)c2sc(NC(=O)c3ccc(S(=O)(=O)N4CCOCC4)cc3)nc2c1	none (no result: SARS PLP yeast)
COC(=O)C1=C(C)N=c2s/c(=C/c3cccs3)c(=O)n2C1c1cccs1 (centres undefined)	none
COC(=O)c1ccc(NC(=O)CC2C(=O)N(c3cccc(F)c3)C(=O)N2CC(C)C)cc1 (centres undefined)	none (no result: SARS PLP yeast)
CCOP(=O)(Cc1cc(C(C)=O)c(C)o1)OCC	Sm TGR block 39.8µM
Cc1c(Cc2ccccc2)c(=O)oc2c(C)c(OCC(=O)NCC3CCC(C(=O)O)CC3)ccc12 (centres undefined)	none
CCc1ccc(NC(=O)CSC2=Nc3ccccc3C3=NC(CCC(=O)NCc4ccco4)C(=O)N23)cc1 (centres undefined)	none (no result: SARS PLP yeast)
CCOc1ccccc1N1Cc2cc(C)c(C)cc2C1	Sm TGR block inconclusive
N#Cc1c(N)nc(SCC(=O)OCc2ccccc2)c(C#N)c1-c1ccco1	none
CCOC(=O)N1CCN(C(=O)CN(c2cc(C)ccc2OC)S(=O)(=O)c2ccc(C)cc2)CC1	none (no result: SARS PLP yeast)
NCCCn1c(C(=O)c2cc(Cl)c(N)c(Cl)c2)c2ccc([N+](=O)[O-])cc2[n+]1[O-]	Sm TGR block 40µM
Cn1cccc1/C=C1/C(=O)NC(=O)N(Cc2ccc(F)cc2)C1=O	none
Cc1ccc2c(c1)c1c3n2CCN(C(=O)c2cccc(C(F)(F)F)c2)C3CCC1 (centres undefined)	none (no result: SARS PLP yeast)
CC(C)c1noc(-c2ccccc2OCC(=O)Nc2ccc([N+](=O)[O-])cc2)n1	none (no result: SARS PLP yeast)
CN(Cc1ccccc1)S(=O)(=O)c1nnc(NC(=O)c2ccccc2Cl)s1	none (no result: SARS PLP yeast)
CCC1(CC)NC(=O)N(CC(=O)NC(=O)NCc2ccccc2)C1=O	Sm TGR block 22.4µM
CCOC(=O)COc1ccc2nsnc2c1Cl	none
CCCCCn1cc2c(c1-c1ccccc1Br)c(=O)n(C)c(=O)n2C	none (no result: SARS PLP yeast)
NC(=O)C1=C[C@@H](c2ccccc2)C[C@@H](OCc2ccc(CO)cc2)O1	Sm TGR block 50.1µM
Cc1onc(-c2ccccc2Cl)c1C(N)=O	none
O=C1CSC(=S)N1/N=C/c1ccc(C(F)(F)F)cc1	Sm TGR block inconclusive
O=C1CC(NNc2ccccc2)C(=O)N1c1ccc(N2CCCCC2)cc1 (centres undefined)	Sm TGR block 45µM
Nc1ccc(Sc2ccc([N+](=O)[O-])cc2)cc1	none
Cc1ccc(C)c2sc(NC(=O)c3ccc(S(=O)(=O)N4CCC(C)CC4)cc3)nc12	none (no result: SARS PLP yeast)
COc1ccc(NC(=O)CCCc2nnc3n(CCC(C)C)c(=O)c4sccc4n23)cc1Cl	none (no result: SARS PLP yeast)
N#Cc1ccccc1NS(=O)(=O)c1ccc(N2CCCCS2(=O)=O)cc1	none (no result: SARS PLP yeast)
COc1ccc(Oc2c(C)oc3cc(OC(=O)N(C)C)ccc3c2=O)cc1	Sm TGR block 22.4µM
CC(=O)c1c(C(=O)O)[nH]c(C(=O)O)c1C	Sm TGR block 10µM
CCN(CC)S(=O)(=O)c1ccc2nc(NC(=O)c3cccnc3)sc2c1	none (no result: SARS PLP yeast)
CN1CCN(S(=O)(=O)c2cnc(Cl)c(Br)c2)CC1	none
CC(=O)C1=C(c2cccc([N+](=O)[O-])c2)N(C(C)=O)n2c(C)nnc2S1	Sm TGR block 22µM
O=[N+]([O-])c1cccnc1N1CCCNCC1	Sm TGR block 50.1µM
CCn1cnc2c(=O)oc3ccc(S(=O)(=O)N4CCN(c5cc(C)ccc5C)CC4)cc3c21	none (no result: SARS PLP yeast)
CCCC(=O)c1cc(CP(=O)(OCC)OCC)oc1C	Sm TGR block 28.2µM
Cc1cccc(N2C(=O)NC(=O)/C(=C/c3cc4c(cc3[N+](=O)[O-])OCO4)C2=O)c1	Sm TGR block 2.2µM
CCCOc1ccc(C2C(=O)N(C3CCCCCC3)CC(=O)N2CCCOCC)cc1OC (centres undefined)	none (no result: SARS PLP yeast)
COc1ccccc1C(=O)Nc1ccccc1OCc1cc(=O)n2ccccc2n1	none (no result: SARS PLP yeast)
Cc1ccc(C(=O)Nc2nnc(SCc3cc(=O)n4ccc(C)cc4n3)s2)cc1	none (no result: SARS PLP yeast)
O=C(c1ccc2c(c1)N(Cc1ccc(F)cc1)C(=O)c1ccccc1S2(=O)=O)N1CCC(Cc2ccccc2)CC1	none (no result: SARS PLP yeast)
CCN1C(=O)C(=C2C=C(C)OC(C)=C2)C(=O)N(CC)C1=S	none
Cn1cccc1Cc1nnc(SCC(=O)NCc2ccco2)n1CCc1ccccc1	Sm TGR block 50.1µM
Cn1cccc1Cc1nnc(SCC(=O)NCc2ccco2)n1-c1ccc(F)cc1	Sm TGR block 44.7µM
Cn1cccc1/C=C1/C(=O)NC(=S)N(Cc2ccc(F)cc2)C1=O	Sm TGR block 25.1µM

Source: PubChem BioAssay (National Center for Advancing Translational Sciences (NCATS))
